Consider seven compounds from PubChem BioAssay (Tox21).

Where “and” joins values, the source holds several entries; their conditions need not be identical. Identical values can stand only once. Records with an inconclusive call do not appear. Calls of active or inactive are those of the source. Unless noted, calls come from the whole dose curve; as a rule, active = well fitted curve in the direction sought with a large enough effect in the repeat runs; inconclusive = weak or mixed curves; inactive = no such curve, though single readings can be large; an effect the other way counts as inactive or inconclusive.

The target of experiment [1] is Estrogen receptor beta (Homo sapiens) (UniProt Q92731). Briefly: qHTS assay to identify small molecule agonists of the estrogen receptor beta (ER-beta) signaling pathway (AID 1259377; active = well fitted activation curve with a large enough effect in the signal ratio in the repeat runs, not every such curve was filed as active; the % refers to the signal ratio). Summed up: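 qHTS in ER-beta-UAS-bla HEK293T cells: 6 hr settling, then 16 hr compound at 37C, then LiveBLAzer substrate 2 h at RT before fluorescence reading.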
For orientation: In qHTS, concentration-response curves come from the screen itself.

The nature of experiment [2]: qHTS assay to identify small molecule agonists of the androgen receptor (AR) signaling pathway in the presence of an antagonist - cell viability counter screen (AID 1259379). Note: nearly all actives have a fitted effect of over 25% in size. Note: potency is the fitted concentration of half-maximal effect. Summed up: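 MDA-kb2 viability measured by CellTiter-Fluor fluorescence in the same wells as the luciferase signal; nilutamide 3.0uM final; 15-point compound titration; 16 hr at 37C.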
A short description of experiment [3]: qHTS assay to identify small molecule antagonists of the estrogen receptor beta (ER-beta) signaling pathway - cell viability counter screen (AID 1259382). Note: nearly all actives have a fitted effect of over 55% in size. Note: potency is the fitted concentration of half-maximal effect. In a few lines:
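Readout: luminescence, CellTiter-Glo, same wells as bla assay. System: ER-beta-UAS-bla GripTite HEK293T, 2% charcoal-stripped FBS. Exposure: compounds plus 1nM 17-beta-estradiol, 16 hr, 37C.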

The nature of experiment [4]: qHTS assay to identify small molecule agonists or antagonists of the thyroid stimulating hormone receptor (TSHR) signaling pathway - wild type cell line counter screen (AID 1259384; calls by dose curve). Summed up:
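Wild-type HEK293 cells were plated 18 h at 37 C/5% CO2, pin-dosed with compound plus Ro20-1724 medium, held 30 min at room temperature, then given cAMP-d2 and anti-cAMP-cryptate; fluorescence was read after 1 h. Fifteen concentrations, triplicate.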

The target in experiment [5] is Thyrotropin receptor (Homo sapiens) (UniProt P16473). Kind of experiment: qHTS assay to identify small molecule antagonists of the thyroid stimulating hormone receptor (TSHR) signaling pathway (AID 1259385; calls by dose curve; note: nearly all actives have a fitted effect of over 20% in size). In a few lines: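 TSHR-HEK293 cells were plated and held 18 h at 37C/5% CO2, then given compound plus Ro20-1724 and stimulated with TSH at 1.5 ng/mL final. After 30 min at room temperature, cAMP was detected with cAMP-d2/anti-cAMP-cryptate (1 h) by fluorescence.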

The target of experiment [6] is Progesterone receptor (Homo sapiens) (UniProt P06401). Briefly: qHTS assay to identify small molecule agonists of the progesterone receptor (PR) signaling pathway (AID 1346784; calls by dose curve; note: nearly all actives have a fitted effect of over 30% in size). In a few lines:
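Fluorescence from LiveBLAzer B/G FRET substrate cleavage (2 hr, RT) reported PR activation in PR-UAS-bla HEK 293T cells treated 16 hr at 37C/5% CO2 with compounds; medium contained 2% charcoal-stripped FBS.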

The target is the same in experiment [7]. Kind of experiment: qHTS assay to identify small molecule antagonists of the progesterone receptor (PR) signaling pathway (AID 1346795; active = well fitted inhibition curve with a large enough effect in the signal ratio in the repeat runs, not every such curve was filed as active; the % refers to the signal ratio). In a few lines:
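Fluorescence intensity measured 2 hr after adding beta-lactamase FRET substrate to PR-UAS-bla HEK293T cells that had been co-treated 16 hr with compound and 1 nM R5020 (final concentration) in 2% charcoal-stripped FBS.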

Experiment [8] is described as follows: qHTS assay to identify small molecule agonists of the progesterone receptor (PR) signaling pathway - cell viability counter screen (AID 1346799; calls by dose curve; note: nearly all actives have a fitted effect of over 45% in size; note: potency is the fitted concentration of half-maximal effect). Summed up: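 In parallel with the beta-lactamase readout, cytotoxicity toward PR-UAS-bla HEK293T cells was measured by CellTiter-Glo luminescence following 16 hr compound incubation in 2% charcoal-stripped FBS medium.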

A short description of experiment [9]: qHTS assay to identify small molecule antagonists of the TGF-beta/Smad signaling pathway - cell viability counter screen (AID 1346824). Note: nearly all actives have a fitted effect of over 50% in size. Note: potency is the fitted concentration of half-maximal effect. In a few lines: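 SBE-bla HEK 293T cells were plated overnight at 37 C, then given compounds in DMSO plus TGF-beta1 (added as 0.25 ng/mL solution) for 5 hr. After the bla read, CellTiter-Glo was added to the same wells and luminescence read after 30 min at room temperature.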

Experiment [10] can be described thus: qHTS assay to identify small molecule agonists of the TGF-beta/Smad signaling pathway - cell viability counter screen (AID 1346829). Note: nearly all actives have a fitted effect of over 45% in size. Note: potency is the fitted concentration of half-maximal effect. Summed up:
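Tox21 qHTS format: SBE-bla HEK 293T cells treated with DMSO-dissolved compounds for 5 hr; CellTiter-Glo luminescence after 30 min at room temperature.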

Experiment [11] can be described thus: qHTS assay to identify small molecule agonists of the TGF-beta/Smad signaling pathway (AID 1346859; active = well fitted activation curve with a large enough effect in the signal ratio in the repeat runs, not every such curve was filed as active; the % refers to the signal ratio; note: series mostly up to about 77 µM). Summed up:
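After overnight seeding, SBE-bla HEK 293T cells are dosed with compounds in DMSO and kept 5 hr at 37 C, 5% CO2. LiveBLAzer-type FRET substrate is then applied for 2 hr at room temperature.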

Experiment [12] in a line: Human pregnane X receptor (PXR) small molecule agonists, qHTS cell viability counter screen (AID 1346977). Note: nearly all actives have a fitted effect of over 50% in size. Note: potency is the fitted concentration of half-maximal effect. Summed up: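 Viability counter screen: CellTiter-Fluor signal in PXR-Luc HepG2 cells, 24hr compound exposure, 37C, 5% CO2.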
Experiment [13] has as its target Estrogen receptor (Homo sapiens) (UniProt P03372). Briefly: qHTS assay to identify small molecule agonists of the estrogen receptor alpha (ER-alpha) signaling pathway in the presence of an antagonist (AID 1259383; calls by dose curve; note: top concentration of the series differs between compounds; nearly all actives have a fitted effect of over 15% in size). In a few lines:
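Quantitative HTS confirmation: compounds titrated at 15 concentrations onto estrogen-deprived VM7Luc4E2 cells carrying a four-ERE luciferase construct, with ICI-182,780 present at 10.0nM final. Signal is luminescence after 22hr exposure.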

Experiment [14] can be described thus: qHTS assay to identify small molecule agonists of the estrogen receptor alpha (ER-alpha) signaling pathway in the presence of an antagonist - cell viability counter screen (AID 1259386).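 Note: series mostly up to about 92 µM; cells exposed to compounds for 22 h at 37 °C before the viability read; nearly all actives have a fitted effect of over 30% in size.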 Summed up:
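The test measures whether compounds kill ER-alpha reporter cells (VM7Luc4E2) under antagonist co-treatment (ICI-182,780, 10.0nM). Fluorescence from CellTiter-Fluor is read after a 22hr exposure.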

Experiment [15] addresses Thyrotropin-releasing hormone receptor (Homo sapiens) (UniProt P34981). Kind of experiment: qHTS assay to identify small molecule antagonists of the thyrotropin-releasing hormone receptor (TRHR) signaling pathway (AID 1346877; active = well fitted inhibition curve with a large enough effect in the repeat runs, not every such curve was filed as active; note: series mostly up to about 51 µM). Summed up:
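Overnight-plated (18 h, 37 °C) HEK293 cells expressing TRHR were dye-loaded 2 h, treated with compound, then stimulated with TRH at 1 nM final. Fluorescence intensity was captured every second for 3 min.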

The target is the same in experiment [16]. Briefly: qHTS assay to identify small molecule agonists of the thyrotropin-releasing hormone receptor (TRHR) signaling pathway (AID 1346891; calls by dose curve;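 note: HEK293 cells expressing TRHR with calcium dye readout; series mostly up to about 58 µM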). In a few lines: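 Compounds were tested as agonists at 15 concentrations, in triplicate, on TRHR-Hek293 cells; calcium-sensitive dye fluorescence was recorded for 3 min following addition.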
Experiment [17] in a line: qHTS assay to identify small molecule agonists of the estrogen receptor beta (ER-beta) signaling pathway - cell viability counter screen (AID 1259380). Note: nearly all actives have a fitted effect of over 30% in size. Note: potency is the fitted concentration of half-maximal effect. In a few lines: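 Measured: luminescence from CellTiter-Glo after 30 min at room temperature, added to wells already read for the LiveBLAzer FRET reporter (2 hr substrate); ER-beta-UAS-bla HEK293T cells had 16 hr compound treatment at 37C, 5% CO2.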

A short description of experiment [18]: qHTS assay to identify small molecule antagonists of the progesterone receptor (PR) signaling pathway - cell viability counter screen (AID 1346798). Note: nearly all actives have a fitted effect of over 50% in size. Note: potency is the fitted concentration of half-maximal effect. In a few lines:
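CellTiter-Glo luminescence; PR-UAS-bla HEK293T, 3,000 cells/well; compound + R5020, 16 hr, 37C/5% CO2; 30 min RT before read.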

Experiment [19] addresses Androgen receptor (Homo sapiens) (UniProt P10275). Kind of experiment: qHTS assay to identify small molecule agonists of the androgen receptor (AR) signaling pathway in the presence of an antagonist (AID 1259381; calls by dose curve; note: nearly all actives have a fitted effect of over 15% in size). In a few lines:
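Luminescent ONE-Glo read, 30min at room temperature, follows 16hr compound exposure (15 concentrations) of MDA-kb2 cells at 37C, 0% CO2, with nilutamide added at 3.0uM final.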

Estrogen receptor (Homo sapiens), sequence (P03372 whole entry, looked up): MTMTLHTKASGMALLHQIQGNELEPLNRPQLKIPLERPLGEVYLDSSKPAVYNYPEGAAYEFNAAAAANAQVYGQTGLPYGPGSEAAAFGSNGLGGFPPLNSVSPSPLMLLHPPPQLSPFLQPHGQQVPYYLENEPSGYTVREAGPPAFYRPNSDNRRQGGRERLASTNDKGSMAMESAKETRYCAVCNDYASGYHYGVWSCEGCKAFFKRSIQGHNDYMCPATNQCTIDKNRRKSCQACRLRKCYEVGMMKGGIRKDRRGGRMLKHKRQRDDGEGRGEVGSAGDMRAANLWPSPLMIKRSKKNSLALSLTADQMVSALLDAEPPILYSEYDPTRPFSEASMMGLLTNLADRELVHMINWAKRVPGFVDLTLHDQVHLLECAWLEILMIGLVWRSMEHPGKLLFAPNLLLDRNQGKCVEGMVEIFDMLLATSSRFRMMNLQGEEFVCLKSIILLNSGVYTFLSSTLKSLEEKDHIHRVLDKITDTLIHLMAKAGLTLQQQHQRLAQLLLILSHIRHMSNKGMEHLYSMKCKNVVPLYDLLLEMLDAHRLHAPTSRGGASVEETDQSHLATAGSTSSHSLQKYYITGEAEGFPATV
Thyrotropin receptor (Homo sapiens), sequence (P16473 whole entry, looked up): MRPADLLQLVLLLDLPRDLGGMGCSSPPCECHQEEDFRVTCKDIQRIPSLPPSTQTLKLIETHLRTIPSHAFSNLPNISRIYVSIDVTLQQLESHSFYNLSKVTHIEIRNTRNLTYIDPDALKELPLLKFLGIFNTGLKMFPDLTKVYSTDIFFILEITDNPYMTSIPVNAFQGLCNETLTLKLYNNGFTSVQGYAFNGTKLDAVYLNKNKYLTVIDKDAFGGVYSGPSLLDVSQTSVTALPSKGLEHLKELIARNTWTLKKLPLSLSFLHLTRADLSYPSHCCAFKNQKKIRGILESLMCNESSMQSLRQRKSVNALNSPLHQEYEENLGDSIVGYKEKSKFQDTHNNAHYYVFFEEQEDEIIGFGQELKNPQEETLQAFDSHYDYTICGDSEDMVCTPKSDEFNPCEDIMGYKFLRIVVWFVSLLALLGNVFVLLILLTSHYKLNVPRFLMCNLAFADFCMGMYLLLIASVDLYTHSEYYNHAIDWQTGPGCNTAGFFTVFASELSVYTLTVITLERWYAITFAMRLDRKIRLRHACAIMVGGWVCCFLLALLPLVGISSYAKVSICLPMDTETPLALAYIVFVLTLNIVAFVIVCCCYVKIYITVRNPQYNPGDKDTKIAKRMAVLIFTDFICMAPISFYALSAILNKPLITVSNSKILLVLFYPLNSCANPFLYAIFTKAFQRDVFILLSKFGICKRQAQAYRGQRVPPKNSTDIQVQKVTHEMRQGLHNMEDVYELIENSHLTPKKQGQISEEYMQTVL
Progesterone receptor (Homo sapiens), sequence (P06401 whole entry, looked up): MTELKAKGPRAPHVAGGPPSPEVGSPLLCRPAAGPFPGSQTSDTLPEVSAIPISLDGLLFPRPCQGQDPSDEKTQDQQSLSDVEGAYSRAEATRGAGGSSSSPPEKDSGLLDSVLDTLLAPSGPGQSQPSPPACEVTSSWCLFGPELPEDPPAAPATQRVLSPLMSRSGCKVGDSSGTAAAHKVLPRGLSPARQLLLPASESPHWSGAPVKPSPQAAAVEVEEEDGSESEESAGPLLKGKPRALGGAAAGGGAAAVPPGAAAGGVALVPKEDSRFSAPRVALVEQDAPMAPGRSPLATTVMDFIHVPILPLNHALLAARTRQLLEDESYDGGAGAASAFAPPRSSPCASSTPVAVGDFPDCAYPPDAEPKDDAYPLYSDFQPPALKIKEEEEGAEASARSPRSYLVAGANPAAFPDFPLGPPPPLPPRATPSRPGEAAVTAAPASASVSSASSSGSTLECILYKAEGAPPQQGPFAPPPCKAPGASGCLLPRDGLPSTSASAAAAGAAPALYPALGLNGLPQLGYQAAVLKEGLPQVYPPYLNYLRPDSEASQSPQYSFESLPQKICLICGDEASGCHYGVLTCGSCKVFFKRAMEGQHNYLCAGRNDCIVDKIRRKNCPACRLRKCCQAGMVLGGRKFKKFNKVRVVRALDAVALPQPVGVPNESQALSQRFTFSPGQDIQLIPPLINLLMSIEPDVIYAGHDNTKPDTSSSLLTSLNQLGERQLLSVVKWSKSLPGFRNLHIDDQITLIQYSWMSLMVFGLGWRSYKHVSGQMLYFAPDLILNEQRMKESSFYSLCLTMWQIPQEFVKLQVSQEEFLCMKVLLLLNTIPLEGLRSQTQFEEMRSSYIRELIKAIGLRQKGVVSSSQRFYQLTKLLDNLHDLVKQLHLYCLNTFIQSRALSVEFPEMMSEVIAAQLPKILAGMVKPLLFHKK
Thyrotropin-releasing hormone receptor (Homo sapiens), sequence (P34981 whole entry, looked up): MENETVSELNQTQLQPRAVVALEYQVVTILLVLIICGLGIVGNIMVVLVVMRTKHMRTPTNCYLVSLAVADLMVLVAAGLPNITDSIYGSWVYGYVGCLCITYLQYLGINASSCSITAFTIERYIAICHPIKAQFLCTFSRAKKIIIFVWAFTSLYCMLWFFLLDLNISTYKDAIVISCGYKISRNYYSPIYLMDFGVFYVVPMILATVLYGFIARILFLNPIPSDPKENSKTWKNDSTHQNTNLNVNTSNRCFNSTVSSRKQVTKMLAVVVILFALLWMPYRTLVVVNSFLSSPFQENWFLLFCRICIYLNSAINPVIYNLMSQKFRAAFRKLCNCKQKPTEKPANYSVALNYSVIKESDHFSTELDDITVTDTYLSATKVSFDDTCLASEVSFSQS
Estrogen receptor beta (Homo sapiens), sequence (Q92731 whole entry, looked up): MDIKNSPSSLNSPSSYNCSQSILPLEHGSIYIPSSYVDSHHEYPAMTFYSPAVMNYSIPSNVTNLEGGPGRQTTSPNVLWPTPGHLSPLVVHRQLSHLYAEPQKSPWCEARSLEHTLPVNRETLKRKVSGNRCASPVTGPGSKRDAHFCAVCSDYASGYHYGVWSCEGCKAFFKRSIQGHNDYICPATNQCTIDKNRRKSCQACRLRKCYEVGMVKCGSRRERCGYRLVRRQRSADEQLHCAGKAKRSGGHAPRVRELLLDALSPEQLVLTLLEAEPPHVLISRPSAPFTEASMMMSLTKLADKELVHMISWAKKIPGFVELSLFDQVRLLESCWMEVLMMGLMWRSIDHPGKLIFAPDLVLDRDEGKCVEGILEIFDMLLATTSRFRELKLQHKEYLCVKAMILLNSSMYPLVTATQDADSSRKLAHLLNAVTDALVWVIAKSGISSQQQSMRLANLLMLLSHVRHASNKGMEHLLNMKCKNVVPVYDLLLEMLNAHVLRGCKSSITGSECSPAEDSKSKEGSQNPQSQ
Androgen receptor (Homo sapiens), sequence (P10275 whole entry, looked up): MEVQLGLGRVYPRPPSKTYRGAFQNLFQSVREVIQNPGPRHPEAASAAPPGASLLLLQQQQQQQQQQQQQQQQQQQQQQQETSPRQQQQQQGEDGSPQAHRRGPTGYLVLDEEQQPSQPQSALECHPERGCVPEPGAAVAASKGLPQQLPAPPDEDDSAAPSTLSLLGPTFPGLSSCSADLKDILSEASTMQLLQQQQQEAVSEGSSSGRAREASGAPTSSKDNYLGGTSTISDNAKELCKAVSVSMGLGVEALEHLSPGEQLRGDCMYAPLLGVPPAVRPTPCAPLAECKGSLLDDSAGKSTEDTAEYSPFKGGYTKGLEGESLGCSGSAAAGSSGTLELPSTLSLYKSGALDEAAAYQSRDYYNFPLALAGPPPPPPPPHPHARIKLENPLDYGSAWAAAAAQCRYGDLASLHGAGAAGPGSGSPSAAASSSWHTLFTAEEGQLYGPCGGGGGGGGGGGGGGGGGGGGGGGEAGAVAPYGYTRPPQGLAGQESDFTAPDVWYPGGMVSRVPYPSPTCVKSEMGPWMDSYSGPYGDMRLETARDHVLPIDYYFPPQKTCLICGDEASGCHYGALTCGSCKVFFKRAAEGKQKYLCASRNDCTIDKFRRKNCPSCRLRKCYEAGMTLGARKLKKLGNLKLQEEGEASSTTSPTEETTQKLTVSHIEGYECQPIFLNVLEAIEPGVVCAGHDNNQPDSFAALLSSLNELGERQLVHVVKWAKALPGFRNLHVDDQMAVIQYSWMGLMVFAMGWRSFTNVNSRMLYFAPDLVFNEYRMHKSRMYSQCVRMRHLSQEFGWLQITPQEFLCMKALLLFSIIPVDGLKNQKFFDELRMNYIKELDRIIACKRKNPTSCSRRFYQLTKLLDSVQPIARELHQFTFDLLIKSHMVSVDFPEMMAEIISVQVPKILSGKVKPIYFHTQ

Turning to `Cc1cc(-n2nc3ccc(Cl)cc3n2)c(O)c(C(C)(C)C)c1`, the Potency result in [1], in experiment [2], in experiment [3], in [5], in [6] and in [7] was “inactive” each time. Moreover, the Potency result in experiment [8], in experiment [9], in experiment [10], in [11] and in experiment [12] was “inactive” each time. For the same compound, the compound was called inactive in experiment [4].

As to `CN1CCCCC1CCN1c2ccccc2Sc2ccc(S(C)=O)cc21` (configuration not stated), the Potency entry in [1], in experiment [13], in [14], in [6], in [7] and in [9] was “inactive” throughout. Further, the Potency result in [10], in experiment [11] and in [15] was “inactive” throughout. For the same compound, the result in experiment [4] and in [16] was inactive.

On to `Clc1ccnc(Cl)n1`, for which the Potency entry in [2], in [17], in [3], in [13], in [5] and in experiment [14] was “inactive” in each case. For the same compound, the Potency entry in experiment [6], in [9], in experiment [10], in experiment [11], in experiment [15] and in [12] was “inactive” each time. The compound was classed as inactive in [4] and in experiment [16].

With `CCCCCCCCCCCCCC[N+](C)(C)Cc1ccccc1`, the Potency is 43.9 µM (active) and 29.8 µM (active) and 14.1 mM (active) in [2]; 27.7 µM (active) and 10.6 µM (active) and 11.2 mM (active) in experiment [17]; 19.6 µM (active) and 9.44 µM (active) and 10 mM (active) in [3]; 55.3 µM (active) and 5.96 µM (active) in experiment [18]; 27.7 µM (active) and 6.68 µM (active) and 12.6 mM (active) in experiment [8]; 49.7 µM (active) in experiment [9]. Also, the Potency is 49.7 µM (active) and 19 µM (active) in experiment [10]; 55.3 µM (active) in experiment [12]. The Potency entry in experiment [13], in experiment [5], in [14], in experiment [6] and in experiment [11] was “inactive” each time. Moreover, in experiment [4], the result was inactive.

For `Nc1nc2c(ncn2COCCO)c(=O)[nH]1`, the Potency entry in experiment [2], in experiment [17], in [3], in experiment [13], in [5] and in experiment [14] was “inactive” throughout. Besides, the Potency result in [6], in experiment [7], in [18], in [8], in [10] and in [12] was “inactive” each time. Besides, the compound was classed as inactive in [4].

For the compound `CCCCCCCCCCCCOC(=O)c1ccc(O)cc1`, the Potency entry in [2], in experiment [17], in [3], in experiment [13], in experiment [14] and in experiment [6] was “inactive” in each case. In addition, the Potency entry in experiment [18], in experiment [9], in experiment [10], in experiment [11], in experiment [15] and in [12] was “inactive” in each case. Further, the outcome in [19] and in experiment [16] was inactive.

As for `CCCC(=O)OCOC(=O)C1=C(C)NC(C)=C(C(=O)OC)C1c1cccc(Cl)c1Cl` (configuration not stated), the Potency entry in [2], in [17], in [3], in experiment [13], in experiment [5] and in experiment [14] was “inactive” in each case. In addition, the Potency entry in experiment [6], in experiment [18], in experiment [8], in experiment [9], in experiment [10] and in experiment [12] was “inactive” each time. The outcome in experiment [19] and in experiment [4] was inactive.
